Assays:
Assay in all cases: log2 ratio of Biotin-Ahx-Ub-VS probe labelling (fragment/DMSO); higher = less target engagement (more negative = stronger competition), active = hit call of the paper (q ≤ 0.05, log2 ratio ≤ -1)
Settings in all cases: compound concentration: 200 uM; treatment time: 3 h
USP34 = USP34 (UniProt Q70CQ2)
Outline: (§1)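 Each value is an average log2 ratio of fragment to vehicle, tested by unpaired t-test. The underlying Spectronaut label-free quantities were global-median-normalised, and only proteins with ≥2 unique peptides were included. Triplicate HEK293T lysate samples (495 µg) were exposed to fragment at 200 µM or vehicle for 3 h, then to Biotin-Ahx-Ub-VS at 0.5 µM final for 1 h, before NeutrAvidin enrichment of labelled DUBs, LysC and trypsin digestion, and diaPASEF LC-MS/MS.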

USP36 = target: T1, USP36 (UniProt Q9P275)
T1 sequence (whole entry): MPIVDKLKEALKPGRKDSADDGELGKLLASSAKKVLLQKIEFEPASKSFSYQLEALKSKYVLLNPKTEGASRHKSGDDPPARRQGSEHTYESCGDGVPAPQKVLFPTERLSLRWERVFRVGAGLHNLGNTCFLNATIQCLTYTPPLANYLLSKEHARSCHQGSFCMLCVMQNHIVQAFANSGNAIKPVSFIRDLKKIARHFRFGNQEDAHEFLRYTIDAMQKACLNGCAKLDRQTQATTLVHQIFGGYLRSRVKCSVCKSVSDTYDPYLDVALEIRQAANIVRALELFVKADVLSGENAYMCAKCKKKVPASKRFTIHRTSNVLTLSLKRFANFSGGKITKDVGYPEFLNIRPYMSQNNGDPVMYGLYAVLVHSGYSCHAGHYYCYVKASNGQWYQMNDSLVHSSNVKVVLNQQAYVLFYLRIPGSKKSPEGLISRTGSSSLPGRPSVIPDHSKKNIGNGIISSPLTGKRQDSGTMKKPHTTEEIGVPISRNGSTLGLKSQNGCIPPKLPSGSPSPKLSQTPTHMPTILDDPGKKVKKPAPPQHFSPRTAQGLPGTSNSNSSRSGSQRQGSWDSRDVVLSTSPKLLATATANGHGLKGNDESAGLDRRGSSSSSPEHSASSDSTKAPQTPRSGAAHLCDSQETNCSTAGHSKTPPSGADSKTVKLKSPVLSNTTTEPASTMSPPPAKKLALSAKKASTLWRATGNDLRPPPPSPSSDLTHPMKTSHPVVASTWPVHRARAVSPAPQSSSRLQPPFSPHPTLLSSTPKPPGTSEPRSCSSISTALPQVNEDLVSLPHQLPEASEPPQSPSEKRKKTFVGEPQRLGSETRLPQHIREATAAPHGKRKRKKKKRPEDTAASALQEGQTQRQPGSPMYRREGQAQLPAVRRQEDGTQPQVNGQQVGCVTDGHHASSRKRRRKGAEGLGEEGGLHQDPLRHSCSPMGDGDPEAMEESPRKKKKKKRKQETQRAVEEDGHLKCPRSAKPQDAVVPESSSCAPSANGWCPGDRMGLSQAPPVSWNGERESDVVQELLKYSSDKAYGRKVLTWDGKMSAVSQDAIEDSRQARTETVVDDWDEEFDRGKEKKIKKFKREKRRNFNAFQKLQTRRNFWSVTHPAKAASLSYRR
Outline: as §1

USP38 = target: T2, USP38 (UniProt Q8NB14)
T2 sequence (whole entry): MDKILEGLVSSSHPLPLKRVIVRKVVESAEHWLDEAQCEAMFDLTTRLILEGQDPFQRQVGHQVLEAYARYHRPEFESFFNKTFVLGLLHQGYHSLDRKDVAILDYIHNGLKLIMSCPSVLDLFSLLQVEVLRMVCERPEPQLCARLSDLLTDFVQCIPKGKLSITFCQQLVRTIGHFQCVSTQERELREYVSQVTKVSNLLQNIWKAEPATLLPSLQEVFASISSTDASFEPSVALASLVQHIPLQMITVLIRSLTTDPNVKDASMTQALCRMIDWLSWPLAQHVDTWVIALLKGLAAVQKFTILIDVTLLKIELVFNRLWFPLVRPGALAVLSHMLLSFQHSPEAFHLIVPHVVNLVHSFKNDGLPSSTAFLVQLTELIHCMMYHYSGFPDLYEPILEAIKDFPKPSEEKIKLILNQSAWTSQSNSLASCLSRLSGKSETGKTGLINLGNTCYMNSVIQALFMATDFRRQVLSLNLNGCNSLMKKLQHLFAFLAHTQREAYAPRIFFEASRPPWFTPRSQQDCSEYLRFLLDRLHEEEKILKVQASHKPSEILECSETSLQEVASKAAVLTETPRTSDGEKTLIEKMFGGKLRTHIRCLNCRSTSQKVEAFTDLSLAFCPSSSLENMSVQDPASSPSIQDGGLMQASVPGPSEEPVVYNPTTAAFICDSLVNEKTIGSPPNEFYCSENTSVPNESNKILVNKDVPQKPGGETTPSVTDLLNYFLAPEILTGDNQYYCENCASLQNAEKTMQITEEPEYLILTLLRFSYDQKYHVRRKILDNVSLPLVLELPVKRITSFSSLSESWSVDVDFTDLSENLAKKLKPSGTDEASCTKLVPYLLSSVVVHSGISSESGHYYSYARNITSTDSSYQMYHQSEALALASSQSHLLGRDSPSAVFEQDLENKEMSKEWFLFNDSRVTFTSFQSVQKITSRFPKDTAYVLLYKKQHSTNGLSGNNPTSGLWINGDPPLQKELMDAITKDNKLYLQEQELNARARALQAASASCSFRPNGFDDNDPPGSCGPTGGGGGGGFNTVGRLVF
Outline: as §1

USP39 = target: T3, USP39 (UniProt Q53GS9)
T3 sequence (whole entry): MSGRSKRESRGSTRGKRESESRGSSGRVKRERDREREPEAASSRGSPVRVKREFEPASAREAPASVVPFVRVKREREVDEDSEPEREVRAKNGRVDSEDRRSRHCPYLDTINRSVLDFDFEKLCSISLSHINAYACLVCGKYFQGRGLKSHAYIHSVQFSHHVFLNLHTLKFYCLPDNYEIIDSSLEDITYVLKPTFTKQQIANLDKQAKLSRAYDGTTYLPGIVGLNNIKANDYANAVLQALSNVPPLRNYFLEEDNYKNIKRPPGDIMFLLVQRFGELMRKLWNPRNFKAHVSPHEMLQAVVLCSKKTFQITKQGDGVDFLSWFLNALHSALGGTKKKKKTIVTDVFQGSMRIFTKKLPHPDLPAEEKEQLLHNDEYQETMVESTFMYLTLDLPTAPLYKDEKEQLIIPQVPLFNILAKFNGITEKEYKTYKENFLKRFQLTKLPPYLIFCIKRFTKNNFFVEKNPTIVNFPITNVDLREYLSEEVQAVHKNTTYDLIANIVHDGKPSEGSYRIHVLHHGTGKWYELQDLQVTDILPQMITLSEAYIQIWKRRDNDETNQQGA
Outline: as §1

USP4 = target: T4, USP4 (UniProt Q13107)
T4 sequence (whole entry): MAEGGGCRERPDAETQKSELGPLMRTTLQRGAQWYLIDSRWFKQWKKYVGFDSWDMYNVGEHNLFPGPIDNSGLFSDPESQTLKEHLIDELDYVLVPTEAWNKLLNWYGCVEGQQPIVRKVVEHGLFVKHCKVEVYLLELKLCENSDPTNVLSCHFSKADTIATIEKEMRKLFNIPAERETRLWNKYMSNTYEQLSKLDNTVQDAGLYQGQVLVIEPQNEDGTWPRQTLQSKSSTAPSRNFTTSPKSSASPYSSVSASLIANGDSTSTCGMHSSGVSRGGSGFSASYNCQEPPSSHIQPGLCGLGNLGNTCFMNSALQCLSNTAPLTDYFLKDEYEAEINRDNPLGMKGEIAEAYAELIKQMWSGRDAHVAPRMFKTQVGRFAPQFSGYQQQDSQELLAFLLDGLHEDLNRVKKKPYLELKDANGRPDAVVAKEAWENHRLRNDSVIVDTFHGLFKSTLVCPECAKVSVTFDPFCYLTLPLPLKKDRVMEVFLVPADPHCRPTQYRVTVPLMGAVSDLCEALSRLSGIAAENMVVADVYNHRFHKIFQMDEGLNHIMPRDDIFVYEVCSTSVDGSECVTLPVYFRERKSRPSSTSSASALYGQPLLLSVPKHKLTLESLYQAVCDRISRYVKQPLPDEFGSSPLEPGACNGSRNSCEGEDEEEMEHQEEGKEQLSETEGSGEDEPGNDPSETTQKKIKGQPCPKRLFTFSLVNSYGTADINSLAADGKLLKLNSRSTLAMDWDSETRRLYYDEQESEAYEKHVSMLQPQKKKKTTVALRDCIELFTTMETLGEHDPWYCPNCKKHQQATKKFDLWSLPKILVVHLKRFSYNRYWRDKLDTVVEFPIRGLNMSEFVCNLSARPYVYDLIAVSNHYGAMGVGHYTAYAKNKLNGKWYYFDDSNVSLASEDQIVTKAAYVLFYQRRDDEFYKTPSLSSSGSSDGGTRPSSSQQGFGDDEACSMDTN
Outline: as §1

Measured: log2 ratio of Biotin-Ahx-Ub-VS probe labelling

Chain of USP34 (Q70CQ2 whole entry, the tested form may be a part): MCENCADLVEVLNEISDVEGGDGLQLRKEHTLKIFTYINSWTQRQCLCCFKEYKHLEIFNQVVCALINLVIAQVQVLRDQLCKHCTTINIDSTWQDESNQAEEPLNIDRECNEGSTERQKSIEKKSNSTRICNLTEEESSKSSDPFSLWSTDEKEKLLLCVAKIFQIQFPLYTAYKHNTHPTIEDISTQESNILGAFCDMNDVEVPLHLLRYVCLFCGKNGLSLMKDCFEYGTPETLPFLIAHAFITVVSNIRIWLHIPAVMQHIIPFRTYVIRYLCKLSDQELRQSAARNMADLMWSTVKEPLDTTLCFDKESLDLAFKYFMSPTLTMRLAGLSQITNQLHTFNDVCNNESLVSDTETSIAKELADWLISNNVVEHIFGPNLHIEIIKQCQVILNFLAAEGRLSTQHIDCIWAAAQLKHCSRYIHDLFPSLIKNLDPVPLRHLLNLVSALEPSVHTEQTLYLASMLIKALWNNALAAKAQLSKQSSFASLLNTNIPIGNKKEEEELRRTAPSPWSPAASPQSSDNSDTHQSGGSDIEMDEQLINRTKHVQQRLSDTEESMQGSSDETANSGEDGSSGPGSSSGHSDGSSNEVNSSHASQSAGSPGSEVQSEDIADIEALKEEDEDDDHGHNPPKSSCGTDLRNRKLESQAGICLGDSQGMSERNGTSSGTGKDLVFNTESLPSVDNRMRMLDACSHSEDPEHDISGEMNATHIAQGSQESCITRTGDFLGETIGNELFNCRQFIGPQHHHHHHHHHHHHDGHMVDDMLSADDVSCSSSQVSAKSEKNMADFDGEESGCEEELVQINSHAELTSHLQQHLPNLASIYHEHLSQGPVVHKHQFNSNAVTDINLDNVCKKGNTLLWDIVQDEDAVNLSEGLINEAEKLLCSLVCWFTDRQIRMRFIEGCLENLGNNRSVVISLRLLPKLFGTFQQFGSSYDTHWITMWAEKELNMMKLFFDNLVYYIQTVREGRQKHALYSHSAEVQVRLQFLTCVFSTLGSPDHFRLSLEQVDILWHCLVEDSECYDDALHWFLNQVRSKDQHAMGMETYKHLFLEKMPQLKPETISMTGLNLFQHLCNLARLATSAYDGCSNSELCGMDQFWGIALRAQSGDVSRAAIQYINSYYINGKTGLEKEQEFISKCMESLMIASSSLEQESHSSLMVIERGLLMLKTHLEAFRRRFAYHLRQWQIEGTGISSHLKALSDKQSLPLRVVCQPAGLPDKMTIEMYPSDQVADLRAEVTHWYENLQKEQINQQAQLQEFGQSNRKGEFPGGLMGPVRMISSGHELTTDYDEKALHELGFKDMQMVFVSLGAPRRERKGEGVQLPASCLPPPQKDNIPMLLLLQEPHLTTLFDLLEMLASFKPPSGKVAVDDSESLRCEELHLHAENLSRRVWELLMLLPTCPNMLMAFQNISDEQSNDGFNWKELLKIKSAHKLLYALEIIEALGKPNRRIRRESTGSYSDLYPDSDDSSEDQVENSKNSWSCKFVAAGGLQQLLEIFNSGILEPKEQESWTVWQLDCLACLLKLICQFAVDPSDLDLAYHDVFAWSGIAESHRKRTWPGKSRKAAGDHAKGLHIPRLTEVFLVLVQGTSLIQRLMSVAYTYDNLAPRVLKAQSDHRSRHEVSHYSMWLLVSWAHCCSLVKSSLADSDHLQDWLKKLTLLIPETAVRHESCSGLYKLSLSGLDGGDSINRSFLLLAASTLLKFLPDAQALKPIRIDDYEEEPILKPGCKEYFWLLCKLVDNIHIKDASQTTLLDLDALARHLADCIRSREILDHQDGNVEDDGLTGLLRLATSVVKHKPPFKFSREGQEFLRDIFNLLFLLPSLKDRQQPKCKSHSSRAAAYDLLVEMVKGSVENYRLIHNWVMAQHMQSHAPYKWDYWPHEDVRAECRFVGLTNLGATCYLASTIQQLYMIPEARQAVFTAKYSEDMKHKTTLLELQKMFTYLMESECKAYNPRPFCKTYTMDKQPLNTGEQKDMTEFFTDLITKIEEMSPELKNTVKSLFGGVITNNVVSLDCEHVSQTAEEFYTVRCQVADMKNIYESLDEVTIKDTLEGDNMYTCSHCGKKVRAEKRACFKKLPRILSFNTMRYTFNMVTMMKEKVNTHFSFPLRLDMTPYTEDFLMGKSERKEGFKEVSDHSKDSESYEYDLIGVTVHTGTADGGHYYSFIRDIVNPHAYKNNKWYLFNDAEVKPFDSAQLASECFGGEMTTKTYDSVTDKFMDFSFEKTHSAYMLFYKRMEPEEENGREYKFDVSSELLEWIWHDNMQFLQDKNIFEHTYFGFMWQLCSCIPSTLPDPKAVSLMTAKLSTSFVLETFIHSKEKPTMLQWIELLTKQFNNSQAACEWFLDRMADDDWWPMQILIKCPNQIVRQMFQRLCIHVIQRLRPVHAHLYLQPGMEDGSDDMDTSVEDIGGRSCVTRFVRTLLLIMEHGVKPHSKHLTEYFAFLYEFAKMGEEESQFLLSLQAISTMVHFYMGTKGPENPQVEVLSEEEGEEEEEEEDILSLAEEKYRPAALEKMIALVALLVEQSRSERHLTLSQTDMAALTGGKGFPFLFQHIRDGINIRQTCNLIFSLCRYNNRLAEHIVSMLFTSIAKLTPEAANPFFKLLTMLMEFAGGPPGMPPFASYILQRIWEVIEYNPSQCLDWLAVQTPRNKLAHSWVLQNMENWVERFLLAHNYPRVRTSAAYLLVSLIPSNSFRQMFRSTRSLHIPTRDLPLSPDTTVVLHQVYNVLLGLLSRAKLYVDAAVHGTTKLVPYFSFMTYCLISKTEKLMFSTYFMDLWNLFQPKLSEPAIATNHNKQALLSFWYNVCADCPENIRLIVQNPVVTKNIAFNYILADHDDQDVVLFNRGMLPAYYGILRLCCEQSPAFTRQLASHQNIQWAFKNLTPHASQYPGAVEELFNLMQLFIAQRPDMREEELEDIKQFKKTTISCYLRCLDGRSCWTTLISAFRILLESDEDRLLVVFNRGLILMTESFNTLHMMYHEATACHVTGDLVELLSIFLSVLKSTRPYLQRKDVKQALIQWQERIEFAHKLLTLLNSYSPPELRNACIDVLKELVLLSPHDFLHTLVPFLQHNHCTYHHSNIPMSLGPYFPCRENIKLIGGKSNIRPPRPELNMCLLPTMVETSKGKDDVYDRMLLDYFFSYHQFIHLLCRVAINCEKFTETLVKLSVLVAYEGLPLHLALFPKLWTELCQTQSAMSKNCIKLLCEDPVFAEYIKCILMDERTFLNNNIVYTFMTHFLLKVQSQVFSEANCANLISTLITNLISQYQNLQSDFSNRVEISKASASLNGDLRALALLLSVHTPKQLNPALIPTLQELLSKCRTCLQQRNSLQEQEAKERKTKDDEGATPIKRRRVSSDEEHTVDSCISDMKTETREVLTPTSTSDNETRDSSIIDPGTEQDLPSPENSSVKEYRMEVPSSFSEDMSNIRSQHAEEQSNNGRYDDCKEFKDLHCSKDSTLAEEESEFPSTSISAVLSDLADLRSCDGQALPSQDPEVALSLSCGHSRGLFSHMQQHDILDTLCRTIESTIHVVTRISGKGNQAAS

O=C(CCl)N1CCC(O)(Cc2ccc(F)cc2)C1 (stereo not given)
inactive: USP34 -0.0775 | USP36 0.229 | USP38 0.29 | USP39 0.427 | USP4 -0.138

Reference: the supplement of paper PMC11732987, “Enantioselective OTUD7B fragment discovery through chemoproteomics screening and high-throughput optimisation” (Communications Chemistry, 2025)
